A short description of experiment [1]: ATG_TGFb_CIS: Attagene CIS-FACTORIAL HepG2 Assay for human Transforming Growth Factor (TGF) (AID 2282967). Particulars: HepG2 Attagene CIS TGFb reporter, mRNA transcription; actives raise or lower the signal. An outline of the steps:
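Readout: fluorescently labeled reporter cDNA fragments resolved by capillary electrophoresis after RT-PCR. Transfected HepG2 cells dosed for 24 h; endogenous TF activity at TGFB1-linked cis element; gain or loss fitted relative to DMSO.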

Experiment [2] deals with X-box-binding protein 1 (Homo sapiens) (UniProt P17861). Kind of experiment: ATG_Xbp1_CIS: Attagene CIS-FACTORIAL HepG2 Assay for human X-box Binding Protein 1 (XBP1) (AID 2282972). To be noted: HepG2 XBP1 cis-element reporter, Attagene multiplex; actives raise or lower the signal. An outline of the steps:
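HepG2 cells transiently transfected with multiple cis-element reporter units report endogenous TF activity; 24 h exposure, then reporter mRNA measured by RT-PCR, 6-FAM labelling, HpaI digestion and capillary electrophoresis. Bidirectional fitting versus DMSO.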

Experiment [3] deals with Oxysterols receptor LXR-alpha (Homo sapiens) (UniProt Q13133). The experiment can be described thus: ATG_LXRa_TRANS: Attagene TRANS-FACTORIAL HepG2 Assay for human Liver X Receptor alpha (LXRa) (AID 2282980; active = hit-call score of the fitted dose curve at least 0.9, where 1 is the maximum). Particulars: HepG2 Attagene TRANS reporter, LXRa transactivation. In a few lines:
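Transfect HepG2 with GAL4-UAS multiplex reporter constructs (TRANS format, chimeric receptor-GAL4); treat 24 h; extract RNA, reverse-transcribe, PCR-amplify, FAM-label, HpaI-digest; resolve fragments by capillary electrophoresis. Upward response vs DMSO.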

Experiment [4] has as its target Oxysterols receptor LXR-beta (Homo sapiens) (UniProt P55055). The experiment can be described thus: ATG_LXRb_TRANS: Attagene TRANS-FACTORIAL HepG2 Assay for human Liver X Receptor beta (LXRb) (AID 2282981; active = hit-call score of the fitted dose curve at least 0.9, where 1 is the maximum). Particulars: HepG2 Attagene TRANS GAL4-LXRb reporter, mRNA. In a few lines: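 In this TRANS format, exogenous chimeric NR-Gal4 protein activity, not endogenous factors, drives reporter expression in transfected human HepG2 cells. Exposure lasted 24 h; reporter mRNA was read by fluorescent capillary electrophoresis.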

Experiment [5] can be described thus: ATG_M_06_TRANS: Attagene TRANS-FACTORIAL HepG2 Assay for M06 Transcription Factor (Internal Marker) (AID 2282983; active = hit-call score of the fitted dose curve at least 0.9, where 1 is the maximum). To be noted: HepG2 Attagene TRANS M06 internal marker reporter. An outline of the steps: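 Transfect HepG2 with MRTUs → dose compounds 24 h → isolate RNA, oligo(dT) RT → PCR with reporter primers → 6-FAM primer extension → HpaI digest → CE fragment analysis. Positive direction vs DMSO.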

Experiment [6] can be described thus: ATG_M_32_TRANS: Attagene TRANS-FACTORIAL HepG2 Assay for M32 Transcription Factor (Internal Marker) (AID 2282984; active = hit-call score of the fitted dose curve at least 0.9, where 1 is the maximum;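 also: transcript level of a background control reporter unit measured by RT-PCR and capillary electrophoresis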). To be noted: HepG2 Attagene TRANS M32 internal marker reporter. In a few lines: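 Human hepatoma HepG2, transient MRTU transfection, 24 h treatment. RNA → RT-PCR → fluorescent primer extension → HpaI digest (2 h, 37 C) → CE. Positive-direction fit vs DMSO.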

Experiment [7] deals with Nuclear receptor subfamily 4 group A member 2 (Homo sapiens) (UniProt P43354). Kind of experiment: ATG_NURR1_TRANS: Attagene TRANS-FACTORIAL HepG2 Assay for human Nuclear Receptor Related Protein 1 (NURR1) (AID 2282985; active = hit-call score of the fitted dose curve at least 0.9, where 1 is the maximum). To be noted: HepG2 Attagene TRANS reporter, mRNA readout. In a few lines:
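After 24 h chemical dosing, total RNA from transiently transfected HepG2 cells was reverse-transcribed and reporter cDNA PCR-amplified, FAM-labelled and analysed by capillary electrophoresis. Activity fitted in positive direction, DMSO as negative control.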

The target of experiment [8] is Transcriptional activator Myb (Homo sapiens) (UniProt P10242). The experiment can be described thus: ATG_Myb_CIS: Attagene CIS-FACTORIAL HepG2 Assay for human Myeloblastosis (Myb) Proto-Oncogene Transcription Factor (AID 2282986). To be noted: HepG2 Attagene CIS-FACTORIAL Myb reporter transcription; actives raise or lower the signal. An outline of the steps:
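HepG2, transient MRTU transfection (cis-element promoters, endogenous TF activity), 24 h compound exposure. Readout: reporter mRNA via RT-PCR, 6-FAM labeling, HpaI digest, capillary electrophoresis. Gain/loss fit vs DMSO.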

Experiment [9] has as its target Nuclear respiratory factor 1 (Homo sapiens) (UniProt Q16656). Kind of experiment: ATG_NRF1_CIS: Attagene CIS-FACTORIAL HepG2 Assay for human Nuclear Respiratory Factor 1 (NRF1) Orphan Gene (AID 2282987). Particulars: HepG2 NRF1 cis-element reporter, Attagene multiplex; actives raise or lower the signal. In a few lines: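 Endogenous NRF1-driven reporter transcription measured in transiently transfected human HepG2 liver cells. Readout: reporter mRNA by RT-PCR and capillary electrophoresis with fluorescence detection, 24 h post-dosing. Gain or loss of signal fitted relative to DMSO baseline.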

The nature of experiment [10]: ATG_NFI_CIS: Attagene CIS-FACTORIAL HepG2 Assay for human Nuclear Factor I (NFI) (AID 2282989). Particulars: HepG2 cis-regulatory reporter, NFI response element transcription; actives raise or lower the signal. An outline of the steps: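 Read-out: reporter mRNA via RT-PCR plus capillary electrophoresis with fluorescence detection. Transiently transfected HepG2 (endogenous TF activity on cis promoters), 24 h compound exposure; gain or loss of signal fitted against DMSO.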

Experiment [11] addresses Myc proto-oncogene protein (Homo sapiens) (UniProt P01106). The experiment can be described thus: ATG_Myc_CIS: Attagene CIS-FACTORIAL HepG2 Assay for human Myelocytomatosis (Myc) Proto-Oncogene Transcription Factor (AID 2282990). Particulars: HepG2, Attagene cis-reporter transcription factor activity; actives raise or lower the signal. An outline of the steps: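 HepG2 cells transiently transfected with multiple cis-promoter-driven reporter transcription units, so endogenous TF activity is read. After 24 h compound exposure, reporter mRNA was quantified by RT-PCR, 6-FAM labelling, HpaI digestion and capillary electrophoresis; bidirectional fit versus DMSO.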

Experiment [12] concerns the target Glucocorticoid receptor (Homo sapiens) (UniProt P04150). Kind of experiment: ATG_GR_TRANS: Attagene TRANS-FACTORIAL HepG2 Assay for human Glucocorticoid Receptor (GR) (AID 2282978; active = hit-call score of the fitted dose curve at least 0.9, where 1 is the maximum;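 also: activators score as hits since higher reporter transcript over DMSO is fitted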). Particulars: HepG2 Attagene TRANS GR reporter, mRNA transcription. In a few lines: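 Transient MRTU transfection of HepG2 (GAL4-UAS reporters, exogenous NR-GAL4 chimeras), 24 h dosing. Readout: reporter transcript via RT-PCR + capillary electrophoresis fluorescence. Positive direction vs DMSO baseline.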

In experiment [13] the target is Estrogen receptor (Homo sapiens) (UniProt P03372). Kind of experiment: ATG_ERa_TRANS: Attagene TRANS-FACTORIAL HepG2 Assay for human Estrogen Receptor alpha (ERa) (AID 2282970; active = hit-call score of the fitted dose curve at least 0.9, where 1 is the maximum). To be noted: HepG2 Attagene TRANS ERa GAL4 reporter, mRNA. An outline of the steps: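 Human liver HepG2, transient transfection of multiple GAL4-UAS reporter units; TRANS format (exogenous NR-Gal4 chimera). 24 h dosing. Readout: reporter mRNA, RT-PCR, 6-FAM primer extension, HpaI digest, capillary electrophoresis. Positive direction vs DMSO.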

Experiment [14] addresses Bile acid receptor (Homo sapiens) (UniProt Q96RI1). Kind of experiment: ATG_FXR_TRANS: Attagene TRANS-FACTORIAL HepG2 Assay for Farnesoid X Receptor (FXR) (AID 2282979; active = hit-call score of the fitted dose curve at least 0.9, where 1 is the maximum;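 also: hits raise reporter mRNA above DMSO so AC50 marks FXR activation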). Particulars: HepG2 Attagene TRANS FXR-GAL4 reporter transcription. An outline of the steps:
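Transient transfection of HepG2 with multiplexed GAL4-UAS reporter units; exogenous FXR-GAL4 chimera. Dose 24 h → TriZol RNA → oligo(dT) RT → PCR, 6-FAM primer extension, HpaI cut → CE. Gain vs DMSO.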

Experiment [15] is described as follows: ATG_VDRE_CIS: Attagene CIS-FACTORIAL HepG2 Assay for human Vitamin D Receptor Element (VDRE) (AID 2282968). To be noted: HepG2 VDRE cis-reporter transcription, actives raise or lower the signal. An outline of the steps: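 RT-PCR/CE readout of reporter mRNA; HepG2, transient transfection, 24 h dosing; DMSO baseline; bidirectional analysis.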
Experiment [16] addresses Estrogen-related receptor gamma (Homo sapiens) (UniProt P62508). The experiment can be described thus: ATG_ERRg_TRANS: Attagene TRANS-FACTORIAL HepG2 Assay for human Estrogen-Related Receptor gamma (ERRg) (AID 2282977; active = hit-call score of the fitted dose curve at least 0.9, where 1 is the maximum;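 also: hits increase reporter signal over DMSO so potencies reflect activators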). Particulars: HepG2 Attagene TRANS reporter, ERRg transactivation. An outline of the steps:
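HepG2 cells transiently transfected with multiplexed GAL4-UAS reporter units driven by chimeric NR-Gal4 proteins; 24 h exposure. Reporter mRNA quantified by RT-PCR, fluorescent labelling, HpaI digestion and capillary electrophoresis; gain of signal vs DMSO.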

Inconclusive results are not listed. Activity calls are given as the source filed them. The calls were made as follows, unless noted: active = hit-call score of the fitted dose curve at least 0.9, where 1 is the maximum; inactive = score below 0.9.

Sequence of Myc proto-oncogene protein (Homo sapiens) (P01106 whole entry, looked up): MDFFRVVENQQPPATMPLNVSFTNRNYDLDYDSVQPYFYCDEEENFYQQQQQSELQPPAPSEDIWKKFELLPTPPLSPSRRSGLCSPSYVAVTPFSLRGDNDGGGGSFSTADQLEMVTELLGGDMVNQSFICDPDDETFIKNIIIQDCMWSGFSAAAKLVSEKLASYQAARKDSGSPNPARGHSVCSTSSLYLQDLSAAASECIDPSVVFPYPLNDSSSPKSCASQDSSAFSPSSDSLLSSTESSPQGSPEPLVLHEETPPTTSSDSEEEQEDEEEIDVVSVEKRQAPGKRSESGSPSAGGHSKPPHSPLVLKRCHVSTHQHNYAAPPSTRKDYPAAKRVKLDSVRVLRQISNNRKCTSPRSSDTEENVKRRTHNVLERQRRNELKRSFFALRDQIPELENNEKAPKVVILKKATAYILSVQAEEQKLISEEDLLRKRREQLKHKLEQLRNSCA
Sequence of Glucocorticoid receptor (Homo sapiens) (P04150 whole entry, looked up, the tested form may be a part): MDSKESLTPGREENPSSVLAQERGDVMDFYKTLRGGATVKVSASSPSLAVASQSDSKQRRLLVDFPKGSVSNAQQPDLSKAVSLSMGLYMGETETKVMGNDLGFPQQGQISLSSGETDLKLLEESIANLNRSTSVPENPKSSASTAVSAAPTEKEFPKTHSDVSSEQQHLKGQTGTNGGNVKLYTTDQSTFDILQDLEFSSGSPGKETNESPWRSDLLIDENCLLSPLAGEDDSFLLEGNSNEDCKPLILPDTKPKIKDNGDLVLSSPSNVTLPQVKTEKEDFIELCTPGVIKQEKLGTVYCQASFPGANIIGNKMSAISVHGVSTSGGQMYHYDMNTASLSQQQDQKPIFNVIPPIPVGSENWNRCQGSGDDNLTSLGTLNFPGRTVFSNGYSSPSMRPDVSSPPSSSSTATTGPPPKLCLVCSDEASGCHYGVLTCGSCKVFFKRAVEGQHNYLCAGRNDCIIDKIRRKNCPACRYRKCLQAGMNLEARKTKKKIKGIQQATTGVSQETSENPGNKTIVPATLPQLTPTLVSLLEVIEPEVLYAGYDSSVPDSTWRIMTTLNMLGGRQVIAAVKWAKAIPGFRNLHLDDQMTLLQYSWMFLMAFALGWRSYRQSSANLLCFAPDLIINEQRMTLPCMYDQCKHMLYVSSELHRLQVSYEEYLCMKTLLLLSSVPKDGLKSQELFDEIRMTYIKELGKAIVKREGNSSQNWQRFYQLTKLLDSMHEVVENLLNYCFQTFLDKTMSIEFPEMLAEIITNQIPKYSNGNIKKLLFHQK
Sequence of Nuclear receptor subfamily 4 group A member 2 (Homo sapiens) (P43354 whole entry, looked up): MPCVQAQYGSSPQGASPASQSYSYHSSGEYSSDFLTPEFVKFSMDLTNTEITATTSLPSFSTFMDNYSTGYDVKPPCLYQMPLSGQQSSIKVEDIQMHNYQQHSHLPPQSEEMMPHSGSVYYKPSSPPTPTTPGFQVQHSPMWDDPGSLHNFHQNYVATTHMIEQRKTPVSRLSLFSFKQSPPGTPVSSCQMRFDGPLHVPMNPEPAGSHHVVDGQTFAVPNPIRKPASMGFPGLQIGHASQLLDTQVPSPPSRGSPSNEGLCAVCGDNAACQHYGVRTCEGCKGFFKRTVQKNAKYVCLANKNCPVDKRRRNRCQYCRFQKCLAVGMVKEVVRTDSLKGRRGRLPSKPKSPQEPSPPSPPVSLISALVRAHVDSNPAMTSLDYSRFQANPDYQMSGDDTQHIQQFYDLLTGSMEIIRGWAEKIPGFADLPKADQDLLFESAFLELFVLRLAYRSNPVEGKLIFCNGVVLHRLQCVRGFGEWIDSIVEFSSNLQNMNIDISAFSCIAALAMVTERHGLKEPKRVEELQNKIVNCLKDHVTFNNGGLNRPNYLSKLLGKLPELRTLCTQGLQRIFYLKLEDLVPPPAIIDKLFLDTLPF
Sequence of Nuclear respiratory factor 1 (Homo sapiens) (Q16656 whole entry, looked up): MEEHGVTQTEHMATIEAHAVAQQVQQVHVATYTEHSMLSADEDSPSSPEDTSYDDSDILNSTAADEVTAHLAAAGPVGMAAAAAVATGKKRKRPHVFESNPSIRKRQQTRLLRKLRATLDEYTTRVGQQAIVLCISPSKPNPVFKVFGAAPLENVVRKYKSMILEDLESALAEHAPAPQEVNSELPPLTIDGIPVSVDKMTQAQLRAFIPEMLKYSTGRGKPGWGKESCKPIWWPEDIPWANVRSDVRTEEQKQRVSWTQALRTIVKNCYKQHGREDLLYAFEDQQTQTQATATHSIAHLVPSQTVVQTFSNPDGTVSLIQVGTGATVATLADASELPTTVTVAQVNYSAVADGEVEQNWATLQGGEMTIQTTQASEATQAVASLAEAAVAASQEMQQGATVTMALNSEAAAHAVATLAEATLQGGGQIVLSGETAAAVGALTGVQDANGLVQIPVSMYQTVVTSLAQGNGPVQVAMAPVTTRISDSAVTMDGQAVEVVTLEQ
Sequence of X-box-binding protein 1 (Homo sapiens) (P17861 whole entry, looked up): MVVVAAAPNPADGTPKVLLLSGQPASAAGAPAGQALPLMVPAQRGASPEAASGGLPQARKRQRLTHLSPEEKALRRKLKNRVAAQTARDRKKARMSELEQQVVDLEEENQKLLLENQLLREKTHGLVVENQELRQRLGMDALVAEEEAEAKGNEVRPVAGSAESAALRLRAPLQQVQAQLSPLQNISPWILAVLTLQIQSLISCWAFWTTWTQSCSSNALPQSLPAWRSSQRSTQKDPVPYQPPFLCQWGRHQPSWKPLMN
Sequence of Transcriptional activator Myb (Homo sapiens) (P10242 whole entry, looked up): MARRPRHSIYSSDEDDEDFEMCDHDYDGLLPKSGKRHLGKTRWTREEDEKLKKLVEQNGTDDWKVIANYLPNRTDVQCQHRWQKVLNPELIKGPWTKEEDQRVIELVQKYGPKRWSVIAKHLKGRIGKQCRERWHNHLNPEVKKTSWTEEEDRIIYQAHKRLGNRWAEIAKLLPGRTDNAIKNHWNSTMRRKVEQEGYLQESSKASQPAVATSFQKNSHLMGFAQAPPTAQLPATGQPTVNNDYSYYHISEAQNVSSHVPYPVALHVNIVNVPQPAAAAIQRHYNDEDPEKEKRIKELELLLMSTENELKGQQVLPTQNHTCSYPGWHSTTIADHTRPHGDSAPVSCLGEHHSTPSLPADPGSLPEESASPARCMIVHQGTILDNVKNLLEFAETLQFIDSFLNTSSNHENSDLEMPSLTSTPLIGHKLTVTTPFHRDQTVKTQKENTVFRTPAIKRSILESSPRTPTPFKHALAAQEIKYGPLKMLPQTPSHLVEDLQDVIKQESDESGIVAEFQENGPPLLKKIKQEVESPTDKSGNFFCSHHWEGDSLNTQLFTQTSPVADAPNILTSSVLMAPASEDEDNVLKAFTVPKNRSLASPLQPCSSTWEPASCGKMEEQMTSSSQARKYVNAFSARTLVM
Sequence of Estrogen receptor (Homo sapiens) (P03372 whole entry, looked up, the tested form may be a part): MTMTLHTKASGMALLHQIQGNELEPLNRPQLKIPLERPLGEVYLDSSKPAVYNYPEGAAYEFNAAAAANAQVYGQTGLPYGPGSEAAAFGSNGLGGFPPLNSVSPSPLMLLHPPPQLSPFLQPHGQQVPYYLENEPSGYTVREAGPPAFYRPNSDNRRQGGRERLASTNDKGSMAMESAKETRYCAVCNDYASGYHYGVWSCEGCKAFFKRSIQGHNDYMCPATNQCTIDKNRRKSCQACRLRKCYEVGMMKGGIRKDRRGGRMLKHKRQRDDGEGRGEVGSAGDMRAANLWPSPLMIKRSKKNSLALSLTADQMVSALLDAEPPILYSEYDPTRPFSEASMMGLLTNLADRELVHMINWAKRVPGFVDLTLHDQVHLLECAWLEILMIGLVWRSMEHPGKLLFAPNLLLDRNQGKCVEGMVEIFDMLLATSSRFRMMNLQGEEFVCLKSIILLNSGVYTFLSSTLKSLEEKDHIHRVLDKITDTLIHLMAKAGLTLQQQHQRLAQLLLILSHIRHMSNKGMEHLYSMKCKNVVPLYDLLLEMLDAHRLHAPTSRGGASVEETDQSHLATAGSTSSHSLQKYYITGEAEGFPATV
Sequence of Bile acid receptor (Homo sapiens) (Q96RI1 whole entry, looked up, the tested form may be a part): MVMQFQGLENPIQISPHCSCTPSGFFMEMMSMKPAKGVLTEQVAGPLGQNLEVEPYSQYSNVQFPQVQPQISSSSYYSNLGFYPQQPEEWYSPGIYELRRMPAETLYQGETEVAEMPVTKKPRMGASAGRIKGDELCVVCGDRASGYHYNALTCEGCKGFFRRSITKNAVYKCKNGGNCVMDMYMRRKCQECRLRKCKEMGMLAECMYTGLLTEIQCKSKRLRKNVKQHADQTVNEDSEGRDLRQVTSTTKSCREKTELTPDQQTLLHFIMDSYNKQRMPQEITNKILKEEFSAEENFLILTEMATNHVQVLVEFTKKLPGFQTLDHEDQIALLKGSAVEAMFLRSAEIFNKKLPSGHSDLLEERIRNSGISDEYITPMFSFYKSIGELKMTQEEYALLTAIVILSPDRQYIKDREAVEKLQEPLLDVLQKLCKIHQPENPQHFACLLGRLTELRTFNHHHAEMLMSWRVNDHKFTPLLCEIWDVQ
Sequence of Oxysterols receptor LXR-beta (Homo sapiens) (P55055 whole entry, looked up, the tested form may be a part): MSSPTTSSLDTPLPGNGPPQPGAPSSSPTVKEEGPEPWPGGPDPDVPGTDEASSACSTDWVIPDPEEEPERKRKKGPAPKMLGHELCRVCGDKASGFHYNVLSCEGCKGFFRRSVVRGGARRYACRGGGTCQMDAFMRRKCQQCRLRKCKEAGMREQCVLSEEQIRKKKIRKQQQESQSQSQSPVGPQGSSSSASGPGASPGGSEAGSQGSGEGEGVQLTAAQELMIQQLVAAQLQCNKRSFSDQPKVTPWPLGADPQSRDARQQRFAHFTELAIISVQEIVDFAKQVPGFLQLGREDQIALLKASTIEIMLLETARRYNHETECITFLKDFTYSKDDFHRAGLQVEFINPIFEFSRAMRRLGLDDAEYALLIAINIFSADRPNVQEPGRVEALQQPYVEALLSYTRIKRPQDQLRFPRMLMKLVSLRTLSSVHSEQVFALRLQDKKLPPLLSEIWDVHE

In the case of `O=Cc1ccccc1C=O`, the compound was classed as inactive in experiment [1], in experiment [2], in experiment [3], in [4], in experiment [5] and in experiment [6]. In addition, the result in experiment [7], in [8], in [9], in experiment [10] and in experiment [11] was inactive.

Turning to `CCc1cc(C2=C(C(=O)O)N(c3ccccc3C(F)(F)F)S(=O)(=O)c3ccccc32)cc2c1OCO2`, the compound was called inactive in experiment [1], in experiment [2], in experiment [12], in experiment [5], in experiment [6] and in [8]. Further, the outcome in experiment [9], in experiment [10] and in experiment [11] was inactive.

In general, AC50 refers to the midpoint of the concentration-response curve, whichever way the signal moves. Regarding `CCc1nc(N)nc(N)c1-c1ccc(Cl)cc1`, the compound was called inactive in experiment [1], in experiment [13], in experiment [12], in experiment [14], in experiment [5] and in experiment [8]. Besides, in experiment [10], the compound was classed as inactive. Moreover, the results for the AC50 in experiment [2], in experiment [9] and in [11] were 147 µM (active), 48.8 µM (active) and 166 µM (active), respectively.

As for `Nc1nc(Cl)nc2c1ncn2[C@H]1C[C@H](O)[C@@H](CO)O1`, the compound was called inactive in experiment [1], in experiment [15], in experiment [2], in experiment [12], in experiment [14] and in [4]. Besides, the call in [5], in [8], in experiment [9], in experiment [10] and in experiment [11] was inactive.

For `O=C1c2c(O)cccc2Cc2cccc(O)c21`, the call in experiment [1], in experiment [2], in experiment [12], in experiment [5], in experiment [7] and in experiment [8] was inactive. Moreover, the compound was classed as inactive in experiment [9], in experiment [10] and in experiment [11].

For `Cc1ccc(-c2cc(C(F)(F)F)nn2-c2ccc(S(N)(=O)=O)cc2)cc1`, the call in [1], in [13], in experiment [2], in [16], in experiment [12] and in experiment [5] was inactive. For the same compound, the call in experiment [7], in [8], in experiment [9], in [10] and in experiment [11] was inactive.

The values above are taken from PubChem BioAssay (EPA / NIEHS).
